Conditions in all cases: compound concentration in added solution (µM; 5 µl added to 20 µl cells): 10; 18 h
Assay [1] relates to A431. Kind of assay: LBPA endosome anti-LBPA integrated intensity (sum per cell), Z-score; higher = more LBPA staining. The essentials:
(§1)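 Duplicate 384-well imaging plates were prepared with 5 µl of 10 µM compound solution per well, and 3,500 HeLa MZ or A431 cells in 20 µl were added on top. Following 18 h of incubation and fixation in 4% PFA, cells received 6C4 anti-LBPA antibody, filipin, propidium iodide and CellTracker green. Four images per well at 20× were segmented in MetaXpress to yield per-cell integrated LBPA or filipin intensity, whole-cell or within LBPA endosomes. These intensities are reported as Z-scores normalised in AcuityXpress.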

For assay [2], the system named is HeLa MZ. The assay is described as above. The essentials: as §1
Assay [3] deals with A431. In words: whole-cell filipin (free cholesterol) integrated intensity, Z-score; higher = more cholesterol staining. An outline of the steps:
as §1

In assay [4] the test system is HeLa MZ. Described as above. An outline of the steps:
as §1

Assay [5] concerns A431. In words: filipin (cholesterol) integrated intensity within LBPA endosomes, Z-score; higher = more cholesterol in LBPA endosomes. The essentials:
as §1

For assay [6], the system named is HeLa MZ. The assay is described as above. An outline of the steps: as §1

Molecules are shown by their SMILES. Where a name gives a salt, the structure may show the parent alone.

Turning to `CSc1ccc2c(c1)C(N1CCN(C)CC1)Cc1ccccc1S2` (configuration not stated) [Methiothepin maleate], the results for the “LBPA endosome anti-LBPA integrated intensity (z-score)” value in the assay on A431 [1] and in the assay with HeLa MZ [2] were 3.25 and 1.9, respectively. The figures for the “whole-cell filipin (z-score)” value in the assay on A431 [3] and in the assay on HeLa MZ [4] were 0.963 and 0.218, respectively. Further, the “filipin (z-score)” value in the assay with A431 [5] was 3; with HeLa MZ [6], 2.66.
For `Cc1ccc(S(=O)(=O)NC(=O)NN2CC3CCCC3C2)cc1` (configuration not stated) [Gliclazide], the “LBPA endosome anti-LBPA integrated intensity (z-score)” value is -0.621 in the assay on A431 [1] and -1.17 with HeLa MZ [2]. Further, the “whole-cell filipin (z-score)” value was -0.806 in the assay with A431 [3] and -0.679 with HeLa MZ [4]. The “filipin (z-score)” value with A431 [5] is -0.555; with HeLa MZ [6], -0.64.
Take `CC(C)[N+](C)(CCOC(=O)C1c2ccccc2Oc2ccccc21)C(C)C` [Propantheline bromide]: the “LBPA endosome anti-LBPA integrated intensity (z-score)” value in the assay on A431 [1] is -0.352; in the assay on HeLa MZ [2], 0.315. Besides, the entries for the “whole-cell filipin (z-score)” value in the assay on A431 [3] and with HeLa MZ [4] were -0.217 and 0.064, respectively. Also, the “filipin (z-score)” value with A431 [5] is -0.366; in the assay with HeLa MZ [6] it was -0.177.
Consider `COc1nc(C)nc(Cl)c1NC1=NCCN1` [Moxonidine], for which the “LBPA endosome anti-LBPA integrated intensity (z-score)” value was -0.127 in the assay on A431 [1] and 0.511 with HeLa MZ [2]. Also, the “whole-cell filipin (z-score)” value is -0.0575 in the assay on A431 [3] and -0.203 in the assay with HeLa MZ [4]. Besides, the figures for the “filipin (z-score)” value in the assay on A431 [5] and with HeLa MZ [6] were -0.176 and -0.384, respectively.
For the molecule `CCSc1ccc2c(c1)N(CCCN1CCN(C)CC1)c1ccccc1S2` [Thiethylperazine dimalate], the “LBPA endosome anti-LBPA integrated intensity (z-score)” value in the assay on A431 [1] worked out at 3.37; in the assay on HeLa MZ [2], 1.8. Further, the “whole-cell filipin (z-score)” value with A431 [3] is -0.311; in the assay with HeLa MZ [4], -0.392. Besides, the “filipin (z-score)” value in the assay on A431 [5] was determined as 1.25; with HeLa MZ [6], 1.79.
In the case of `CN(C)[C@@H]1C(O)=C(C(N)=O)C(=O)[C@@]2(O)C(O)=C3C(=O)c4c(O)ccc(Cl)c4[C@@H](O)[C@H]3C[C@@H]12` [Demeclocycline hydrochloride], the “LBPA endosome anti-LBPA integrated intensity (z-score)” value is -0.567 in the assay with A431 [1] and -1.25 with HeLa MZ [2]. Also, the “whole-cell filipin (z-score)” value is -0.566 with A431 [3] and -1.1 in the assay with HeLa MZ [4]. The “filipin (z-score)” value was -0.465 in the assay on A431 [5] and -0.672 in the assay with HeLa MZ [6].
Turning to `CN(C)CCN(Cc1ccc(Cl)cc1)c1ccccn1` [Chloropyramine hydrochloride], the “LBPA endosome anti-LBPA integrated intensity (z-score)” value was 0.629 in the assay with A431 [1] and 4.98 in the assay with HeLa MZ [2]. Also, the “whole-cell filipin (z-score)” value with A431 [3] came out at 1.63; in the assay with HeLa MZ [4], 5.51. Further, the “filipin (z-score)” value in the assay with A431 [5] worked out at 1.05; in the assay with HeLa MZ [6] it was 1.3.
On to `Cc1cc2c(cc1S(N)(=O)=O)S(=O)(=O)CCC2` [Meticrane], for which the “LBPA endosome anti-LBPA integrated intensity (z-score)” value was -0.412 in the assay with A431 [1] and -0.455 with HeLa MZ [2]. Besides, the “whole-cell filipin (z-score)” value in the assay with A431 [3] is -0.803; in the assay on HeLa MZ [4] it was -0.699. The “filipin (z-score)” value in the assay with A431 [5] was -0.464; in the assay with HeLa MZ [6], -0.558.
In the case of `O=C1Nc2ccc(Cl)cc2[C@@](C#CC2CC2)(C(F)(F)F)O1` [Efavirenz], the “LBPA endosome anti-LBPA integrated intensity (z-score)” value was -0.71 in the assay on A431 [1] and -0.896 in the assay on HeLa MZ [2]. Moreover, the “whole-cell filipin (z-score)” value in the assay with A431 [3] is -0.938; in the assay with HeLa MZ [4], -0.668. Besides, the entries for the “filipin (z-score)” value with A431 [5] and in the assay with HeLa MZ [6] were -0.569 and -0.836, respectively.
Turning to `CN(C)CCOC1=Cc2ccccc2Sc2ccc(Cl)cc21` [Zotepine], the “LBPA endosome anti-LBPA integrated intensity (z-score)” value was 3.49 in the assay on A431 [1] and 1.41 with HeLa MZ [2]. Besides, the results for the “whole-cell filipin (z-score)” value in the assay on A431 [3] and in the assay with HeLa MZ [4] were 1.18 and -0.352, respectively. Besides, the “filipin (z-score)” value in the assay with A431 [5] worked out at 3.08; with HeLa MZ [6] it was 1.71.
Turning to `CC[C@H](C)[C@H](N)C1=N[C@H](C(=O)N[C@@H](CC(C)C)C(=O)N[C@H](CCC(=O)O)C(=O)N[C@H](C(=O)N[C@H]2CCCCNC(=O)[C@H](CC(N)=O)NC(=O)[C@@H](CC(=O)O)NC(=O)[C@H](Cc3cnc[nH]3)NC(=O)[C@@H](Cc3ccccc3)NC(=O)[C@H]([C@@H](C)CC)NC(=O)[C@@H](CCCN)NC2=O)[C@@H](C)CC)CS1` [Bacitracin], the “LBPA endosome anti-LBPA integrated intensity (z-score)” value with A431 [1] was -0.168; in the assay with HeLa MZ [2], 0.277. Besides, the “whole-cell filipin (z-score)” value is -0.0253 in the assay on A431 [3] and 0.293 with HeLa MZ [4]. Further, the “filipin (z-score)” value in the assay with A431 [5] was -0.368; in the assay on HeLa MZ [6], -0.388.
On to `CCC(C)(C)C(=O)O[C@H]1C[C@@H](C)C=C2C=C[C@H](C)[C@H](CC[C@@H]3C[C@@H](O)CC(=O)O3)[C@H]21` [Simvastatin], for which the “LBPA endosome anti-LBPA integrated intensity (z-score)” value in the assay with A431 [1] is -0.965; in the assay on HeLa MZ [2] it was -1.54. In addition, the “whole-cell filipin (z-score)” value is -0.982 with A431 [3] and -0.319 in the assay with HeLa MZ [4]. The “filipin (z-score)” value in the assay on A431 [5] was -0.637; with HeLa MZ [6], 0.381.
As to `C[C@H](N)[C@H](O)c1cccc(O)c1` [Metaraminol bitartrate], the entries for the “LBPA endosome anti-LBPA integrated intensity (z-score)” value in the assay on A431 [1] and in the assay with HeLa MZ [2] were -0.242 and -0.0318, respectively. In addition, the figures for the “whole-cell filipin (z-score)” value in the assay with A431 [3] and in the assay on HeLa MZ [4] were -0.347 and -0.355, respectively. The results for the “filipin (z-score)” value in the assay on A431 [5] and with HeLa MZ [6] were -0.416 and -0.505, respectively.
In the case of `C#CCN(C)Cc1ccccc1` [Pargyline hydrochloride], the “LBPA endosome anti-LBPA integrated intensity (z-score)” value with A431 [1] is -0.443; in the assay on HeLa MZ [2], -0.371. The “whole-cell filipin (z-score)” value in the assay on A431 [3] was -0.77; in the assay on HeLa MZ [4], -0.65. The “filipin (z-score)” value was -0.469 in the assay on A431 [5] and -0.441 in the assay on HeLa MZ [6].
`CC(COc1ccccc1)N(CCCl)Cc1ccccc1` (configuration not stated) [Phenoxybenzamine hydrochloride]: the “LBPA endosome anti-LBPA integrated intensity (z-score)” value was -0.295 in the assay on A431 [1] and -0.519 in the assay with HeLa MZ [2]. The “whole-cell filipin (z-score)” value was -0.105 with A431 [3] and 0.141 in the assay on HeLa MZ [4]. Further, the entries for the “filipin (z-score)” value with A431 [5] and in the assay with HeLa MZ [6] were -0.396 and -0.505, respectively.
As for `COC(c1ccccc1)(c1ccccc1)[C@H](Oc1nc(C)cc(C)n1)C(=O)O` [Ambrisentan], the “LBPA endosome anti-LBPA integrated intensity (z-score)” value was -0.48 with A431 [1] and -0.16 in the assay on HeLa MZ [2]. Moreover, the “whole-cell filipin (z-score)” value is -0.0813 in the assay on A431 [3] and 1.12 with HeLa MZ [4]. The “filipin (z-score)” value is -0.393 with A431 [5] and -0.359 in the assay on HeLa MZ [6].
In the case of `CNC(=C[N+](=O)[O-])NCCSCc1csc(CN(C)C)n1` [Nizatidine], the “LBPA endosome anti-LBPA integrated intensity (z-score)” value in the assay with A431 [1] was -0.247; with HeLa MZ [2], -0.223. In addition, the “whole-cell filipin (z-score)” value in the assay on A431 [3] is 0.149; in the assay with HeLa MZ [4], -0.639. Besides, the “filipin (z-score)” value was -0.347 with A431 [5] and -0.405 in the assay on HeLa MZ [6].
On to `CC(COc1ccccc1)NC(C)C(O)c1ccc(O)cc1` (configuration not stated) [Isoxsuprine hydrochloride], for which the figures for the “LBPA endosome anti-LBPA integrated intensity (z-score)” value in the assay on A431 [1] and with HeLa MZ [2] were -0.187 and 0.869, respectively. The entries for the “whole-cell filipin (z-score)” value in the assay with A431 [3] and in the assay with HeLa MZ [4] were -0.214 and -0.465, respectively. Moreover, the “filipin (z-score)” value in the assay with A431 [5] is -0.444; with HeLa MZ [6] it was -0.378.
Take `Nc1c(Br)cc(Br)cc1CN[C@H]1CC[C@H](O)CC1` [Ambroxol hydrochloride]: the “LBPA endosome anti-LBPA integrated intensity (z-score)” value was -0.487 with A431 [1] and 0.757 with HeLa MZ [2]. Moreover, the figures for the “whole-cell filipin (z-score)” value in the assay on A431 [3] and with HeLa MZ [4] were -0.529 and -0.141, respectively. Besides, the “filipin (z-score)” value in the assay with A431 [5] was -0.428; in the assay with HeLa MZ [6] it was -0.0836.
As to `Oc1c(Cl)cc(Cl)c(Cl)c1Cc1c(O)c(Cl)cc(Cl)c1Cl` [Hexachlorophene], the “LBPA endosome anti-LBPA integrated intensity (z-score)” value in the assay with A431 [1] was -0.408; in the assay with HeLa MZ [2] it was -0.818. Also, the “whole-cell filipin (z-score)” value in the assay with A431 [3] was -0.203; with HeLa MZ [4], -0.11. Also, the “filipin (z-score)” value in the assay with A431 [5] is -0.443; in the assay with HeLa MZ [6] it was -0.32.
In the case of `CCC(=O)[C@@]1(C)[C@H](C)C[C@H]2[C@@H]3CCC4=CC(=O)C=C[C@]4(C)[C@H]3[C@@H](O)C[C@@]21C` [Rimexolone], the “LBPA endosome anti-LBPA integrated intensity (z-score)” value in the assay with A431 [1] was -0.0932; in the assay on HeLa MZ [2], 0.328. Further, the “whole-cell filipin (z-score)” value in the assay on A431 [3] is 0.343; in the assay with HeLa MZ [4] it was -0.0902. The results for the “filipin (z-score)” value in the assay with A431 [5] and with HeLa MZ [6] were -0.235 and -0.418, respectively.
For the molecule `CN(C)CCC=C1c2ccccc2COc2ccccc21` [Doxepin hydrochloride], the “LBPA endosome anti-LBPA integrated intensity (z-score)” value was determined as 1.38 in the assay on A431 [1] and 1.22 with HeLa MZ [2]. Also, the “whole-cell filipin (z-score)” value was 1.29 in the assay with A431 [3] and -0.0249 in the assay with HeLa MZ [4]. Further, the “filipin (z-score)” value with A431 [5] was 1.62; in the assay with HeLa MZ [6], 1.18.

Source of the values: the supplement of paper PMC6607015.
